We go through four compounds from PubChem BioAssay.

The structures appear in SMILES notation. Values joined by “and” are separate entries in the source; they are usually repeats but may differ in a detail not shown here. Identical values can stand only once. Active and inactive are the calls of the source.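 The calls were made as follows, unless noted: active = compounds whose cell count with miR-34 switched on is under 0.7 times the count with it off; inactive = the rest.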

Test [1] can be described thus: Wnt pathway potentiators raising nuclear beta-catenin – imaging, WNT3A-conditioned medium, mouse C2C12, NPC library, primary screen (AID 1117326; in the data active = nuclear beta-catenin stimulation mostly above about 4.2%, no sharp cut-off; inactive = mostly below about 10%). The settings on record: stronger effect = higher value.
The nature of test [2]: stimulators of insulin release from INS-1E, primary screen, cell-based, 5 mM glucose, NPC library (AID 1117329;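 active = compound raises insulin release from rat beta cells at 5 mM glucose, no numeric limit stated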). The following applies: rat INS-1E insulin secretion, at 10 µM, stronger effect = higher value.
Test [3] in a line: growth inhibition of GSK3B-pretreated HCT116 cells – cell-based, CellTiter-Glo, 0.2 to 20 µM (AID 1117336;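 active = compounds lowering colon cancer cell viability after pretreatment blocking the GSK3B kinase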). The settings on record: HCT116 viability after GSK3B inhibitor, at 20 µM, stronger effect = higher value.
The nature of test [4]: inhibition of endothelial tube formation, primary screen, imaging, VEGF stimulated, CD31 staining, tube area, NPC library (AID 1117340;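 active = compound that reduces growth-factor-driven endothelial tube area in a mixed cell culture, no cutoff stated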). The following applies: VEGF-stimulated ADSC/ECFC co-culture, at 10 µM, stronger effect = higher value.
Test [5] is described as follows: GLP1 release stimulators, primary, NCI-H716, NPC library (AID 1117341;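 active = compound raises GLP1 secretion from the human gut endocrine cells, with no numeric limit stated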). The following applies: NCI-H716 cells, at 10 µM, stronger effect = higher value.
Test [6] in a line: HCT116 colon cancer cell growth inhibition, primary screen, CellTiter-Glo luminescence, NPC library (AID 1117342;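 active = compounds that lower survival of HCT116 colon cancer cells in the luminescence readout, no numeric limit stated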). The settings on record: at 20 µM (top of the series).
Test [7] is described as follows: reduced SW480 viability measured with CellTiter-Glo, NPC library, primary (AID 1117343;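 active = compounds that lower viability of the colon cancer cells in the luminescence readout, with no numeric limit stated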). The settings on record: CellTiter-Glo luminescence; at 20 µM (top of the series) unless noted. For orientation: ATP-based viability assays read luminescence as a measure of living cells.
Test [8] in a line: NPC library primary testing for decreased DLD-1 cell viability via CellTiter-Glo (AID 1117346;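 active = compounds that lower survival of DLD-1 colon cancer cells in the luminescence readout, no cutoff given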). The following applies: DLD-1 viability, CellTiter-Glo luminescence; at 20 µM (top of the series).
Test [9] can be described thus: EMT-state selective cytotoxicity in co-culture – imaging, PC-3E GFP, TEM4-18 mCherry, primary screen (AID 1345086;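 active = compounds killing one labelled cell type while sparing the other, by normalised counts and ratio limits, not self-fluorescent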;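 as to all read-outs here: cells exposed to compound for 72 h before imaging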;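 as to red/green cell ratio (normalised): normalised mesenchymal count divided by normalised epithelial count so high means epithelial killing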). The settings on record: PC-3E GFP / TEM4-18 mCherry co-culture, imaging cell counts, at 1 µM; for red/green cell ratio (normalised): actives lie on both sides, counts scaled to control wells, 1 = unselective.
Test [10] can be described thus: viability loss with induced miR-34 in A549 – imaging, A549 dox-inducible miR-34, nuclei and caspase counts, primary screen (AID 1347080). The following applies: A549 miR-34 inducible, Hoechst nuclei count, 48 h.
Test [11] addresses NAD(+) hydrolase SARM1 (Homo sapiens) (UniProt Q6SZW1). Nature of the test: blocking NAD cleavage by SARM1 SAM-TIR – cell lysate, NAD-Glo luminescence (AID 1508614;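 active = compound whose remaining NAD level is above about 45 nM, limit read from the data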;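 also: higher remaining NAD means stronger inhibition of SARM1 NADase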). The settings on record: SAM-TIR HEK293T lysate NADase, at 1 µM, stronger effect = higher value.
Test [12] in a line: compounds altering viability of human ES cells (AID 493140; call rule not given here;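 also: cells exposed to compounds for four days before counting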). The following applies: human embryonic stem cell survival screen; stronger effect = higher value.
Test [13] can be described thus: P. berghei load reduction in hepatocytes – cell-based, HepG2, luciferase luminescence, HepG2 viability, primary screen (AID 624349; in the data active = parasite load remaining mostly below about 12%, no sharp cut-off; inactive = mostly above about 10%;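 also: 100% = mean of DMSO negative control wells on the same plate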). The settings on record: P. berghei liver stage in HepG2, luciferase luminescence, concentration not given here; parasite load remaining: stronger effect = lower value; viability: measured here: HepG2 viability without parasites.
Test [14] is described as follows: MELAS cybrid and Rieske KO viability enhancers – cell-based, MELAS cybrids, Rieske KO mouse fibroblasts, CellTiter-Glo, primary screen (AID 1508586;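 active = mean z-score across replicates of 1.96 or higher in either the MELAS or the Rieske mutant cell line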;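 also: z relative to plate mean and SD of compound and empty wells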). The following applies: low glucose.
Where [15] appears, read: measured here: epithelial PC-3E GFP cell survival.
[16] abbreviates: measured here: mesenchymal TEM4-18 mCherry cell survival.
Where [17] appears, read: stronger effect = lower value, cell number ratio, induced over uninduced.
Where [18] appears, read: measured here: relative caspase fold change +Dox/-Dox.
Where [19] appears, read: measured here: total cells with miR-34 induction, stronger effect = lower value.
The mark [20] stands for this setting: measured here: total cells without miR-34 induction.
[21] abbreviates: MELAS cybrid survival, CellTiter-Glo 48 h, stronger effect = higher value.
Where [22] appears, read: Rieske KO mouse fibroblast survival, CellTiter-Glo 72 h.

Sequence of NAD(+) hydrolase SARM1 (Homo sapiens) (Q6SZW1 whole entry, looked up): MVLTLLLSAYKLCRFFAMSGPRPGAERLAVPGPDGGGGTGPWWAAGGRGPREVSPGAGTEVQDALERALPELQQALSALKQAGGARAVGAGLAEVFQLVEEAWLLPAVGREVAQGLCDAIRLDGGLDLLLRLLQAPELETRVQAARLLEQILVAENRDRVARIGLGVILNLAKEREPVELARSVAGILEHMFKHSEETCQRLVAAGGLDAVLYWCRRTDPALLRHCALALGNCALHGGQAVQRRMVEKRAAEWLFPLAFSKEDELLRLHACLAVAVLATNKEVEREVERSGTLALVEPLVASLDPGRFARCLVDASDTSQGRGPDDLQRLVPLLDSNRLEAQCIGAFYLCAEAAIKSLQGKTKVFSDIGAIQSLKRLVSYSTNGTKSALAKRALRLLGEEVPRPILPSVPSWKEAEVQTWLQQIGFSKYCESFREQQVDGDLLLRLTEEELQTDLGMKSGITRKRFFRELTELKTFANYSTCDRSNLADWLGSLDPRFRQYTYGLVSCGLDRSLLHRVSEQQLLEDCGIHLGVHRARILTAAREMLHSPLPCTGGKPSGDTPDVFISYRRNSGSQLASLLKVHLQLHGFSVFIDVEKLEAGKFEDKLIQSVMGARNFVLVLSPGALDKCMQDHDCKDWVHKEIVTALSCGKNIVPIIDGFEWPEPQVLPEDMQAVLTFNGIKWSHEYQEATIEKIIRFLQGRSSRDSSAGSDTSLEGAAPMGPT

On to `CNC(=O)c1c(I)c(NC(C)=O)c(I)c(C(=O)O)c1I`, for which the nuclear beta-catenin stimulation is 0.7% (inactive) in test [1] (at 10 µM) and 0.8% in test [1] (stimulation, at 2 µM). For the same compound, the insulin secretion stimulation in [2] was 0.9% (inactive). For the same compound, in [3], the viability decrease was -4.1% (inactive). In test [4], the tube area decrease is 4.3% (inactive). The GLP1 secretion stimulation in test [5] was 0.4% (inactive). Also, the inhibition of viability in [6] was 13.4% (inactive). Also, the viability decrease (inhibition) in [7] is 0.4% (inactive); in test [8], -2.95% (inactive). In addition, the red/green cell ratio (normalised) in [9] was 0.78 (inactive). Besides, the normalised cell number is 1.25 in [9] (setting [15]) and 0.97 in [9] (setting [16]). Moreover, the fold change in [10] (setting [17]) was 0.982 (inactive); in test [10] (setting [18]), 0.852. Moreover, the cell count in test [10] (setting [19]) is 9390; in [10] (setting [20]), 9560. Also, in test [11], the remaining NAD is 10 nM (inactive).
For `O=C(NCC(O)CO)c1c(I)c(C(=O)NCC(O)CO)c(I)c(N(CCO)C(=O)CO)c1I` (stereo not drawn), the survival in test [12] is 5.33 (inactive). In addition, in [13], the parasite load remaining is 117% (inactive). The viability in [13] was found to be 103%. The nuclear beta-catenin stimulation in test [1] (at 10 µM) is 0.6% (inactive); in test [1] (stimulation, at 2 µM), 1.1%. Further, the insulin secretion stimulation in test [2] was 2.2% (inactive). In addition, the viability decrease in test [3] was -0.3% (inactive). Besides, in test [4], the tube area decrease was -24.3% (inactive). Further, in test [5], the GLP1 secretion stimulation was -2.6% (inactive). In test [6], the inhibition of viability is 50.9% (active). Further, the viability decrease (inhibition) was 15.5% (inactive) in test [7] and 27.9% (inactive) in test [8]. Besides, the red/green cell ratio (normalised) in test [9] is 0.86 (inactive). For the same compound, the normalised cell number in test [9] (setting [15]) came to 1.25; in [9] (setting [16]) it was 1.07. The results for the fold change in test [10] (setting [17]) and in test [10] (setting [18]) were 0.865 (inactive) and 1.27, respectively. For the same compound, the cell count worked out at 8520 in test [10] (setting [19]) and 9850 in test [10] (setting [20]). In addition, the z-score in test [14] (setting [21]) is -0.49 (inactive); in [14] (setting [22]), -1.02. In test [11], the remaining NAD was 10 nM (inactive).
As for `NCCc1ccn[nH]1`, the survival in test [12] was 17.5 (inactive). In addition, in test [13], the parasite load remaining was 35.3% (inactive) and 97.6% (inactive). Besides, the viability in test [13] is 49.8% and 93.1%. Further, the nuclear beta-catenin stimulation in [1] (at 10 µM) is 1% (inactive); in test [1] (stimulation, at 2 µM) it was 0.9%. The insulin secretion stimulation in test [2] is -1.5% (inactive). The viability decrease in [3] was -5% (inactive). In [4], the tube area decrease is -21.4% (inactive). Further, the GLP1 secretion stimulation in test [5] is 1.1% (inactive). For the same compound, the inhibition of viability in test [6] was -8.9% (inactive). The viability decrease (inhibition) was 12.5% (inactive) in test [7] and -9.4% (inactive) in test [8]. Moreover, the red/green cell ratio (normalised) in test [9] is 0.76 (inactive). Further, the figures for the normalised cell number in [9] (setting [15]) and in test [9] (setting [16]) were 1.25 and 0.95, respectively. The fold change in test [10] (setting [17]) was 0.91 (inactive); in test [10] (setting [18]), 1.36. The cell count in test [10] (setting [19]) stood at 9040; in [10] (setting [20]), 9920. For the same compound, the results for the z-score in test [14] (setting [21]) and in test [14] (setting [22]) were 0.417 (inactive) and 0.115, respectively. The remaining NAD in test [11] is 10 nM (inactive).
Consider `CCOc1ccc(NC(=O)CC(C)O)cc1` (stereo not drawn), for which the nuclear beta-catenin stimulation was -2.6% (inactive) in test [1] (at 10 µM) and 0.2% in [1] (stimulation, at 2 µM). Moreover, in test [2], the insulin secretion stimulation is 0.2% (inactive). In addition, the viability decrease in [3] was -0.1% (inactive). In [4], the tube area decrease is 4.3% (inactive). Besides, the GLP1 secretion stimulation in test [5] is -3.3% (inactive). For the same compound, the inhibition of viability in [6] is 1.4% (inactive). Further, the figures for the viability decrease (inhibition) in test [7] and in test [8] were -2.6% (active) and -15.7% (inactive), respectively. In [9], the red/green cell ratio (normalised) is 1.16 (inactive). In addition, the normalised cell number worked out at 0.83 in [9] (setting [15]) and 0.96 in test [9] (setting [16]). For the same compound, the fold change was 0.956 (inactive) in test [10] (setting [17]) and 0.822 in [10] (setting [18]). For the same compound, the cell count in test [10] (setting [19]) was determined as 9180; in test [10] (setting [20]), 9600. Moreover, in test [11], the remaining NAD is 10 nM (inactive).

One may read the viability as a read-out of living cells in per cent, often relative to untreated cells.
